Sampled rows, rich in hits. Any-hit rate of the full collection: about 9.9%.
SW480 rerep – inducers of DNA re-replication in SW480 colon cancer cells | SW480 DNA re-replication, Hoechst DNA content imaging, 48 h | AID 624297 | Potency, µM (highest dose often 46.1 µM), hits mostly activators | 340,000 compounds, 1.8% hits; further: nearly all actives have a fitted effect of over 55% in size
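Per well, 250 cells were exposed to pinned compound for 48 hr. Nuclear DNA was visualised with Hoechst (40 min, 37 C) and total object intensity recorded by fluorescence scanning.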
MCF10A rereplic – DNA re-replication induction in MCF 10a cells; MCF 10A DNA re-replication, Hoechst nuclear intensity, 48 h; Potency, µM (doses to about 46.1 µM), hits mostly activators; 350,000 compounds, 2.9% hits; further: nearly all actives have a fitted effect of over 50% in size
KB-3-1 cytotox – KB-3-1 parental cell cytotoxicity. Potency, µM (top dose mostly 46.1 µM), actives largely listed as cytotoxic. AID 1347075. 400,000 compounds, 1.4% hits. KB-3-1 viability, CellTiter-Glo ATP luminescence, 72 h; further: nearly all actives have a fitted effect of over 60% in size
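KB-3-1 parental drug-naive adenocarcinoma cells in DMEM/10% FBS, incubated 72 h at 37 C with pin-transferred compounds across a concentration series. Viability by CellTiter-Glo luminescence; concentration-response curves fitted after normalization.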
IL1B secr inh – inhibitors of inflammasome signaling (IL-1 beta secretion) | THP-1 LPS/ATP IL-1B secretion, AlphaLISA, 16 h; active compounds read low | activity change, % at 57.5 µM | 360,000 compounds, 4.7% hits | AID 743279; in the data active means activity change below about -50%; inconclusive means mostly about -30% to -49%
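Secreted IL-1B measured by AlphaLISA bead assay after 16 h compound exposure of THP-1 cells; compounds (final up to 57.5 uM) added 1 h before LPS (250 ng/mL) and ATP (1.25 mM) stimulation; lower signal means less secretion.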
KB-V1 cytotox – kills drug-selected multidrug resistant KB-V1 cells; 400,000 compounds, 3.4% hits; Potency, µM (highest dose often 46.1 µM), most hits filed as cytotoxic; KB-V1 MDR cells viability, CellTiter-Glo, 72 h; AID 1347076; further: nearly all actives have a fitted effect of over 60% in size
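Following 72 h at 37 degrees C with compound, KB-V1 cell viability was read by CellTiter-Glo luminescence, medium being phenol-red-free DMEM plus 10% FBS; concentration-response parameters came from normalized, curve-fitted qHTS data.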
Each line names hits and unclear results; the compound was inactive in the other large screens. Unless noted, the call rests on the fitted dose curve; in most records, active means well fitted curve in the direction sought with a large enough effect; inconclusive means small, poorly fitted or top-dose-only effect, or another doubt; inactive means no such curve, though single readings can be large; an effect the other way counts as inactive or inconclusive.

O=C(Nc1nnc(SCC(=O)N2CCCCC2)s1)c1cccs1	KB-V1 cytotox 21µM
COc1ccc(CNC(=O)CC[C@H]2O[C@@H](n3cnc4c(NC(=O)c5ccccc5)ncnc43)[C@H](O)[C@@H]2O)cc1	none (no result: SW480 rerep, MCF10A rereplic)
COc1ccc(C)cc1NC(=O)c1nnn(Cc2cccc(F)c2)c1N	KB-3-1 cytotox inconclusive
COc1ccc(-c2csc(Nc3cc(C)ccn3)n2)cc1OC	MCF10A rereplic inconclusive, IL1B secr inh -87.3
CC[n+]1c(/C=C/Nc2ccccc2)sc2ccccc21	SW480 rerep inconclusive, KB-3-1 cytotox inconclusive, IL1B secr inh -102.2, KB-V1 cytotox inconclusive
c1ccc2c(CSc3nnc(-c4ccncc4)o3)cccc2c1	MCF10A rereplic inconclusive, KB-V1 cytotox 15µM
CC12CCC(=O)N1C(C(=O)NCc1ccc(Cl)cc1Cl)CS2 (stereo not given)	KB-V1 cytotox inconclusive
CN1C(=O)C2(c3ccccc31)c1c(oc3ccccc3c1=O)C(=O)N2CCCO (stereo not given)	none
O=C1/C(=C/c2ccc(Cl)cc2)SC(=S)N1CCC(=O)N1CCCCC1CCO (stereo not given)	SW480 rerep inconclusive, MCF10A rereplic inconclusive
COc1cccc(OCCN2CCN(c3ncnc4c3cnn4-c3ccccc3)CC2)c1	MCF10A rereplic 18.4µM, KB-V1 cytotox 5.17µM
CSCc1ccc(C(=O)NCC(c2cccs2)N2CCOCC2)cc1 (stereo not given)	KB-3-1 cytotox inconclusive, KB-V1 cytotox inconclusive
Cc1cccc2cc3c(NC(=O)C(C)C)nn(C)c3nc12	SW480 rerep inconclusive, MCF10A rereplic inconclusive
CC(C)(C)NC(=O)CN(C(=O)CNS(=O)(=O)c1ccc(Cl)cc1)c1ccc2c(c1)OCCO2	KB-V1 cytotox inconclusive
CC(=O)NC(c1ccco1)c1cc(F)c2cccnc2c1O (stereo not given)	MCF10A rereplic inconclusive, KB-3-1 cytotox inconclusive (no result: IL1B secr inh)
COc1cc(-c2nnc(-c3cc(OC)c(OC)c(OC)c3)o2)cc(OC)c1OC	KB-3-1 cytotox inconclusive
CC[C@@H](C)[C@@H]1CN([C@@H](C)CN2CCC[C@H]2CN2C(N)=NC[C@H]2CC(C)C)C(=N)N1CCCC1CCCC1	IL1B secr inh inconclusive
COCCN(CC(=O)NC1CCCCC1)C(=O)CCCC(=O)Nc1ccccn1	KB-V1 cytotox inconclusive
OCC1(Cc2ccc(Cl)cc2)CCN(CCCc2ccccc2)CC1	SW480 rerep 18.4µM, MCF10A rereplic inconclusive, IL1B secr inh -77.3
CCOC(=O)c1ccc(Nc2sc(C(=O)c3cccc([N+](=O)[O-])c3)c(N)c2C#N)cc1	SW480 rerep inconclusive, MCF10A rereplic inconclusive, KB-3-1 cytotox inconclusive
COc1ccc2nc(SCc3cccc(C)c3)nc(C)c2c1	MCF10A rereplic inconclusive, KB-V1 cytotox 16µM
O=[N+]([O-])c1ccc(N/N=C/c2ccccc2)c(F)c1	SW480 rerep inconclusive, MCF10A rereplic 5.8µM, KB-V1 cytotox inconclusive
O=C(NCC(c1cccs1)N1CCOCC1)c1cccnc1 (stereo not given)	none
O=C(OCC(=O)N1CCC(Cc2ccccc2)CC1)c1cc(Br)ccc1O	none
Cn1cc(/C=C(\C#N)C(=O)Nc2ccccc2O)c2ccccc21	IL1B secr inh -62
CCC(=O)N1CCN(c2ccc(NC(=O)c3ccc(N4CCOCC4)c([N+](=O)[O-])c3)cc2)CC1	none
Cc1cccc(NC(=O)COC(=O)c2ccc(S(=O)(=O)N3CCCCCC3)cc2)c1	KB-V1 cytotox 16µM
Cc1ccc(NC(=O)NCCOCCn2c(=O)oc3ccccc32)cc1F	none (no result: SW480 rerep, MCF10A rereplic, IL1B secr inh)
O=C(CCS(=O)(=O)c1ccc(Cl)cc1)Nc1cccc(S(=O)(=O)N2CCCCCC2)c1	KB-V1 cytotox 21µM
CCc1cc(C(=O)Nc2cc(S(=O)(=O)N3CCCCC3)ccc2N2CCN(C)CC2)sc1C	KB-3-1 cytotox 23µM, IL1B secr inh -70 (no result: SW480 rerep, MCF10A rereplic)
COc1ccc(-n2nnnc2-c2cnc3cc4c(cc3c2C)OCO4)cc1	KB-V1 cytotox 9.2µM
O=C(c1cccc(C(=O)N2CCN(c3ccccc3)CC2)c1)N1CCN(c2ccccc2)CC1	KB-V1 cytotox inconclusive
CCOC(=O)c1c(S(=O)(=O)N2CCCC(C(=O)Nc3cccc(Cl)c3)C2)c(C)n(C)c1C (stereo not given)	KB-V1 cytotox inconclusive (no result: SW480 rerep, MCF10A rereplic, IL1B secr inh)
CCOC(=O)N/N=C/c1c(C)nn(-c2cccc(C(F)(F)F)c2)c1Cl	SW480 rerep 5.8µM, MCF10A rereplic 2.6µM, KB-3-1 cytotox 2.1µM, KB-V1 cytotox 2.6µM
O=C(NCc1cccnc1)NC(=O)c1ccc(Cl)cc1	none
COc1ccc(NS(=O)(=O)c2ccc(NC(=S)NC(=O)/C=C/c3ccccc3)cc2)nn1	IL1B secr inh -61
CCOc1ccc2nc(CN3CCN(Cc4ccccc4OCC)C(CCO)C3)ccc2c1 (stereo not given)	MCF10A rereplic inconclusive, KB-3-1 cytotox inconclusive, IL1B secr inh -69.8
COc1ccc(-c2nc(SC)n(C)c(=O)c2C#N)cc1OC	MCF10A rereplic inconclusive, IL1B secr inh -76.3
COc1ccc(C(=O)Nc2ccc(N3CCCC3)cc2)cc1Br	none
COc1ccc(CN2C(=O)c3ccccc3C2C(=O)NC2CCCCCC2)c(OC)c1 (stereo not given)	IL1B secr inh -54
CCOc1ccc(CNC(=S)N/N=C/c2ccc(OC)c(OC)c2)cc1	KB-V1 cytotox 16.4µM
Cn1cc(CN2CCCC(CO)(Cc3ccccc3)C2)c2ccccc21 (stereo not given)	IL1B secr inh -59
c1ccc(-n2cc(CN3CCC(N4CCOCC4)CC3)c(-c3ccc4c(c3)OCO4)n2)cc1	SW480 rerep inconclusive, IL1B secr inh -66
CCOc1ccc2nc(NC(=O)Nc3ccccc3)sc2c1	none
O=C(O)c1ccc2c(=O)n3c(nc2c1)/C(=C/c1cccc(Cl)c1Cl)CCCC3	none
CC1(C)Cc2cccc(Oc3cc(NN4CCCCC4)c([N+](=O)[O-])cc3[N+](=O)[O-])c2O1	none
Cc1nc2ccc(NC(=O)CCC3CCCC3)cc2s1	none
CCOC(=O)c1sc(-c2ccc(Cl)cc2Cl)nc1O	SW480 rerep 21µM, MCF10A rereplic inconclusive
COc1ccc2c(c1)C(c1ccc(Cl)cc1)NC(=O)C2 (stereo not given)	none
O=C(CSC1=NNC(c2ccccn2)S1)Nc1ccccc1 (stereo not given)	SW480 rerep 16µM, MCF10A rereplic inconclusive
CCCn1nc(NC(=O)c2cccc(Cl)c2)c2cc3cccc(C)c3nc21	KB-V1 cytotox inconclusive (no result: SW480 rerep, MCF10A rereplic, IL1B secr inh)
C=CCn1c(C)cc(-c2csc(NC)n2)c1C	MCF10A rereplic inconclusive, KB-3-1 cytotox inconclusive, IL1B secr inh -96

Screening results deposited in PubChem BioAssay by National Center for Advancing Translational Sciences (NCATS).
